Laboratory results: the supplement of paper PMC8728848
The sample as a whole holds a higher share of the strongest signals than the screen did.

What was measured:
Test in all cases: glycan array binding signal (z-score within array); higher = stronger binding
Conditions in all cases: glycan notation: IUPAC condensed, linker removed
[1] = molecular target: Fuc(a1-2)Gal(b1-3)GalNAc(b1-3)Gal(a1-4)Gal(b1-4)Glc
How it was run: (§1)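 Arrays were curated from the Consortium for Functional Glycomics database, 3228 in total, and kept only where the protein sequence was available. Binding is expressed as a within-array Z-score. This score was averaged across arrays of the same protein sequence at different concentrations or buffers and across linkers, and negative values can be read as non-binding.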

[2] = molecular target: Fuc(a1-2)Gal(b1-3)GlcNAc(b1-3)[Fuc(a1-2)Gal(b1-3)GlcNAc(b1-6)]GalNAc
How it was run: as §1

[3] = molecular target: Fuc(a1-2)Gal(b1-4)[Fuc(a1-3)]GlcNAc
How it was run: as §1

[4] = molecular target: Fuc(a1-2)[Gal(a1-3)]Gal(b1-4)GlcNAc(b1-2)Man(a1-3)[Fuc(a1-2)[Gal(a1-3)]Gal(b1-4)GlcNAc(b1-2)Man(a1-6)]Man(b1-4)GlcNAc(b1-4)GlcNAc
How it was run: as §1

[5] = molecular target: Fuc(a1-2)[Gal(a1-3)]Gal(b1-4)[Fuc(a1-3)]GlcNAc(b1-3)GalNAc
How it was run: as §1

[6] = molecular target: Fuc(a1-2)[GalNAc(a1-3)]Gal(b1-3)GlcNAc
How it was run: as §1

[7] = molecular target: Fuc(a1-3)[Gal(b1-4)]GlcNAc(b1-3)GalNAc
How it was run: as §1

[8] = molecular target: Fuc(a1-3)[Gal3S(b1-4)]GlcNAc
How it was run: as §1

[9] = molecular target: Gal(a1-3)Gal(b1-3)GlcNAc(b1-2)Man
How it was run: as §1

Gal(a1-6)Glc = molecular target: Gal(a1-6)Glc
How it was run: as §1

[10] = molecular target: Gal(b1-3)GlcNAc(a1-6)Gal(b1-4)GlcNAc
How it was run: as §1

[11] = molecular target: Gal(b1-4)GlcNAc(b1-2)Man(a1-3)[Gal(b1-4)GlcNAc(b1-2)Man(a1-6)][Gal(b1-4)GlcNAc(b1-4)]Man(b1-4)GlcNAc(b1-4)[Fuc(a1-6)]GlcNAc
How it was run: as §1

[12] = molecular target: Gal(b1-4)GlcNAc(b1-2)Man(a1-3)[Gal(b1-4)GlcNAc(b1-2)Man(a1-6)][GlcNAc(b1-4)]Man(b1-4)GlcNAc(b1-4)[Fuc(a1-6)]GlcNAc
How it was run: as §1

[13] = molecular target: Gal(b1-4)GlcNAc(b1-2)[Gal(b1-4)GlcNAc(b1-6)]Man(a1-6)[GlcNAc(b1-4)][Gal(b1-4)GlcNAc(b1-2)Man(a1-3)]Man(b1-4)GlcNAc(b1-4)GlcNAc
How it was run: as §1

[14] = molecular target: Gal(b1-4)GlcNAc(b1-3)Gal(b1-3)GalNAc
How it was run: as §1

[15] = molecular target: Gal(b1-4)GlcNAc(b1-3)Gal(b1-4)GlcNAc(b1-2)Man(a1-3)[Gal(b1-4)GlcNAc(b1-3)Gal(b1-4)GlcNAc(b1-2)Man(a1-6)]Man(b1-4)GlcNAc(b1-4)[Fuc(a1-6)]GlcNAc
How it was run: as §1

Gal3S(b1-3)GalNAc = molecular target: Gal3S(b1-3)GalNAc
How it was run: as §1

[16] = molecular target: GlcA3S(b1-3)Gal(b1-4)GlcNAc(b1-2)Man
How it was run: as §1

[17] = molecular target: GlcNAc(a1-4)Gal(b1-4)GlcNAc(b1-3)Gal(b1-4)Glc
How it was run: as §1

[18] = molecular target: GlcNAc(a1-4)Gal(b1-4)GlcNAc(b1-3)Gal(b1-4)[Fuc(a1-3)]GlcNAc(b1-3)Gal(b1-4)[Fuc(a1-3)]GlcNAc
How it was run: as §1

[19] = molecular target: GlcNAc(b1-2)Man(a1-3)[GlcNAc(b1-2)Man(a1-6)]Man(b1-4)GlcNAc(b1-4)[Fuc(a1-6)]GlcNAc
How it was run: as §1

[20] = molecular target: GlcNAc(b1-2)[GlcNAc(b1-4)]Man(a1-3)[GlcNAc(b1-4)][GlcNAc(b1-2)[GlcNAc(b1-6)]Man(a1-6)]Man(b1-4)GlcNAc(b1-4)[Fuc(a1-6)]GlcNAc
How it was run: as §1

[21] = molecular target: GlcNAc(b1-2)[GlcNAc(b1-6)]Man(a1-6)[GlcNAc(b1-2)Man(a1-3)]Man(b1-4)GlcNAc(b1-4)GlcNAc
How it was run: as §1

[22] = molecular target: GlcNAc(b1-3)Gal(b1-4)GlcNAc(b1-2)Man(a1-3)[GlcNAc(b1-3)Gal(b1-4)GlcNAc(b1-2)Man(a1-6)]Man(b1-4)GlcNAc(b1-4)GlcNAc
How it was run: as §1

[23] = molecular target: GlcNAc(b1-3)Gal(b1-4)GlcNAc(b1-3)Gal(b1-4)GlcNAc
How it was run: as §1

[24] = molecular target: GlcNAc(b1-3)Gal(b1-4)GlcNAc(b1-3)Gal(b1-4)GlcNAc(b1-2)Man(a1-3)[GlcNAc(b1-3)Gal(b1-4)GlcNAc(b1-3)Gal(b1-4)GlcNAc(b1-2)Man(a1-6)]Man(b1-4)GlcNAc(b1-4)[Fuc(a1-6)]GlcNAc
How it was run: as §1

[25] = molecular target: GlcNAc(b1-3)[GlcNAc(b1-6)]GalNAc
How it was run: as §1

[26] = molecular target: Kdn(a2-3)Gal(b1-4)[Fuc(a1-3)]GlcNAc
How it was run: as §1

Man(b1-4)GlcNAc = molecular target: Man(b1-4)GlcNAc
How it was run: as §1

[27] = molecular target: Neu5Ac(a2-3)Gal(b1-3)GlcNAc6S
How it was run: as §1

[28] = molecular target: Neu5Ac(a2-3)Gal(b1-4)GlcNAc(b1-2)[Neu5Ac(a2-3)Gal(b1-4)GlcNAc(b1-4)]Man(a1-3)[GlcNAc(b1-4)][Neu5Ac(a2-3)Gal(b1-4)GlcNAc(b1-2)[Neu5Ac(a2-3)Gal(b1-4)GlcNAc(b1-6)]Man(a1-6)]Man(b1-4)GlcNAc(b1-4)GlcNAc
How it was run: as §1

[29] = molecular target: Neu5Ac(a2-3)Gal(b1-4)GlcNAc(b1-6)GalNAc
How it was run: as §1

[30] = molecular target: Neu5Ac(a2-3)Gal(b1-4)[Fuc(a1-3)]GlcNAc6S
How it was run: as §1

[31] = molecular target: Neu5Ac(a2-3)Gal6S(b1-4)GlcNAc
How it was run: as §1

[32] = molecular target: Neu5Ac(a2-3)[Neu5Ac(a2-6)]GalNAc
How it was run: as §1

[33] = molecular target: Neu5Ac(a2-6)Gal(b1-4)GlcNAc(b1-2)Man(a1-3)[GlcNAc(b1-4)][Neu5Ac(a2-6)Gal(b1-4)GlcNAc(b1-2)Man(a1-6)]Man(b1-4)GlcNAc(b1-4)GlcNAc
How it was run: as §1

[34] = molecular target: Neu5Ac(a2-6)Gal(b1-4)GlcNAc(b1-2)Man(a1-3)[Neu5Ac(a2-6)Gal(b1-4)GlcNAc(b1-2)Man(a1-6)]Man(b1-4)GlcNAc(b1-4)[Fuc(a1-6)]GlcNAc
How it was run: as §1

[35] = molecular target: Neu5Ac(a2-6)Gal(b1-4)GlcNAc(b1-2)Man(a1-6)[GlcNAc(b1-2)Man(a1-3)]Man(b1-4)GlcNAc(b1-4)GlcNAc
How it was run: as §1

[36] = molecular target: Neu5Gc(a2-3)Gal(b1-3)[Fuc(a1-4)]GlcNAc
How it was run: as §1

[37] = molecular target: Neu5Gc(a2-8)Neu5Gc(a2-6)Gal(b1-4)GlcNAc
How it was run: as §1

B1: Clec18Av1 (Homo sapiens), A5D8T8 (protein)
chain: MLHPETSPGRGHLLAVLLALLGTAWAEVWPPQLQEQAPMAGALNRKESFLLLSLHNRLRSWVQPPAADMRRLDWSDSLAQLAQARAALCGTPTPSLASGLWRTLQVGWNMQLLPAGLVSFVEVVSLWFAEGQRYSHAAGECARNATCTHYTQLVWATSSQLGCGRHLCSAGQAAIEAFVCAYSPRGNWEVNGKTIVPYKKGAWCSLCTASVSGCFKAWDHAGGLCEVPRNPCRMSCQNHGRLNISTCHCHCPPGYTGRYCQVRCSLQCVHGRFREEECSCVCDIGYGGAQCATKVHFPFHTCDLRIDGDCFMVSSEADTYYRARMKCQRKGGVLAQIKSQKVQDILAFYLGRLETTNEVIDSDFETRNFWIGLTYKTAKDSFRWATGEHQAFTSFAFGQPDNHGFGNCVELQASAAFNWNDQRCKTRNRYICQFAQEHISRWGPGS
**Q.** B1 was tested. Which “glycan array binding signal (z-score)” value [1] did it give?
**A.** The value was -0.849.

**Q.** And the “glycan array binding signal (z-score)” value [2]?
**A.** Its value is 4.48.

**Q.** And the “glycan array binding signal (z-score)” value [3]?
**A.** The value was -0.818.

**Q.** What about the “glycan array binding signal (z-score)” value [4] of the same binder?
**A.** The value was 3.05.

**Q.** And the “glycan array binding signal (z-score)” value [5]?
**A.** Its value is -0.446.

**Q.** What about the “glycan array binding signal (z-score)” value [6] of the same binder?
**A.** The value was -0.502.

**Q.** And the “glycan array binding signal (z-score)” value [7]?
**A.** The value was 1.02.

**Q.** And the “glycan array binding signal (z-score)” value [8]?
**A.** Its value is -0.843.

**Q.** What about the “glycan array binding signal (z-score)” value [9] of the same binder?
**A.** Its value is 3.22.

**Q.** What about the “glycan array binding signal (z-score)” value (Gal(a1-6)Glc) of the same binder?
**A.** Its value is -0.747.

**Q.** What about the “glycan array binding signal (z-score)” value [10] of the same binder?
**A.** The value was 4.04.

**Q.** And the “glycan array binding signal (z-score)” value [11]?
**A.** The value was 2.24.

**Q.** What about the “glycan array binding signal (z-score)” value [12] of the same binder?
**A.** Its value is 0.712.

**Q.** And the “glycan array binding signal (z-score)” value [13]?
**A.** The value was 3.23.

**Q.** And the “glycan array binding signal (z-score)” value [14]?
**A.** Its value is 3.37.

**Q.** And the “glycan array binding signal (z-score)” value [15]?
**A.** Its value is 2.85.

**Q.** What about the “glycan array binding signal (z-score)” value (Gal3S(b1-3)GalNAc) of the same binder?
**A.** The value was -0.82.

**Q.** What about the “glycan array binding signal (z-score)” value [16] of the same binder?
**A.** Its value is -0.197.

**Q.** What about the “glycan array binding signal (z-score)” value [17] of the same binder?
**A.** The value was -0.356.

**Q.** What about the “glycan array binding signal (z-score)” value [18] of the same binder?
**A.** Its value is 4.79.

**Q.** And the “glycan array binding signal (z-score)” value [19]?
**A.** The value was 3.54.

**Q.** And the “glycan array binding signal (z-score)” value [20]?
**A.** Its value is -0.868.

**Q.** And the “glycan array binding signal (z-score)” value [21]?
**A.** The value was -0.432.

**Q.** What about the “glycan array binding signal (z-score)” value [22] of the same binder?
**A.** The value was 1.53.

**Q.** What about the “glycan array binding signal (z-score)” value [23] of the same binder?
**A.** Its value is -0.861.

**Q.** And the “glycan array binding signal (z-score)” value [24]?
**A.** Its value is -0.74.

**Q.** And the “glycan array binding signal (z-score)” value [25]?
**A.** The value was -0.808.

**Q.** What about the “glycan array binding signal (z-score)” value [26] of the same binder?
**A.** Its value is 0.16.

**Q.** What about the “glycan array binding signal (z-score)” value (Man(b1-4)GlcNAc) of the same binder?
**A.** Its value is -0.825.

**Q.** And the “glycan array binding signal (z-score)” value [27]?
**A.** Its value is -0.859.

**Q.** And the “glycan array binding signal (z-score)” value [28]?
**A.** Its value is -0.868.

**Q.** And the “glycan array binding signal (z-score)” value [29]?
**A.** Its value is 1.49.

**Q.** What about the “glycan array binding signal (z-score)” value [30] of the same binder?
**A.** The value was -0.818.

**Q.** And the “glycan array binding signal (z-score)” value [31]?
**A.** The value was -0.585.

**Q.** And the “glycan array binding signal (z-score)” value [32]?
**A.** Its value is -0.853.

**Q.** What about the “glycan array binding signal (z-score)” value [33] of the same binder?
**A.** The value was -0.604.

**Q.** What about the “glycan array binding signal (z-score)” value [34] of the same binder?
**A.** Its value is 3.58.

**Q.** And the “glycan array binding signal (z-score)” value [35]?
**A.** Its value is 4.86.

**Q.** What about the “glycan array binding signal (z-score)” value [36] of the same binder?
**A.** Its value is -0.646.

**Q.** What about the “glycan array binding signal (z-score)” value [37] of the same binder?
**A.** The value was 0.057.
